Sampled rows, rich in hits. Any-hit rate of the full collection: about 19%.
IL1B secr inh = qHTS for Inhibitors of Inflammasome Signaling: IL-1-beta AlphaLISA Primary Screen; THP-1 LPS/ATP IL-1B secretion, AlphaLISA, 16 h; stronger effect = lower value; activity change, % at 57.5 µM; 360,000 tested, 4.7% active; in the data active = activity change below about -50%; inconclusive = mostly about -30% to -49%; note: % is set by controls: 0 for no effect and ±100 for the full control effect
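THP-1 cells pretreated 1 hr with compounds (up to 57.5 uM final), then stimulated with LPS (250 ng/mL final) plus ATP (1.25 mM final); secreted IL-1B measured by AlphaLISA after 16 hr, decreased signal indicating inhibition.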
DT40 TDP1 CPT = qHTS for Inhibitors of human tyrosyl-DNA phosphodiesterase 1 (TDP1): qHTS in cells in presence of CPT | 420,000 tested, 12% active | Potency, µM (series often up to 46.2 µM), without a hit: at the highest dose activity change, negative = growth inhibition, hits mostly inhibitors | AID 686979, 2013 | chicken DT40 Tdp1-/-;hTDP1 cells + 20 nM CPT, ATP luminescence, 48 h; note: potency is the fitted concentration of half-maximal effect; % is set by controls: 0 for no effect and ±100 for the full control effect; nearly all actives have a fitted effect of over 55% in size
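Chicken DT40 Tdp1-/- cells complemented with human TDP1, 400 cells/well, exposed to compounds plus 20 nM camptothecin for at least 48 h at 37 C; viability read as ATP content by CellTiter-Glo luminescence.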
MCF10A rerep = A quantitative high throughput screen for small molecules that induce DNA re-replication in MCF 10a normal breast cells | MCF 10A DNA re-replication, Hoechst nuclear intensity, 48 h | Potency, µM (doses to about 46.1 µM), inactives show top-dose activity, positive = re-replication, actives largely listed as activators | 350,000 tested, 2.9% active | AID 624296, 2012; note: potency is the fitted concentration of half-maximal effect; % of control where 0% means no effect; nearly all actives have a fitted effect of over 50% in size
DT40 TDP1 no CPT = qHTS for Inhibitors of human tyrosyl-DNA phosphodiesterase 1 (TDP1): qHTS in cells in absence of CPT; DT40 Tdp1-/- hTDP1 cells, no CPT, ATP luminescence, 48 h; Potency, µM (top dose mostly 46.2 µM), inactives show at the highest dose activity change, negative = growth inhibition, actives largely listed as inhibitors; 420,000 tested, 15% active; note: potency is the fitted concentration of half-maximal effect; % is set by controls: 0 for no effect and ±100 for the full control effect; nearly all actives have a fitted effect of over 55% in size
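Growth of hTDP1-complemented DT40 Tdp1-knockout cells is measured by ATP luminescence after at least 48 hr compound exposure at 37 °C, with DMSO substituting for the 20 nM CPT used in the parallel screen.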
SW480 rerep = A quantitative high throughput screen for small molecules that induce DNA re-replication in SW480 colon adenocarcinoma cells; SW480 DNA re-replication, Hoechst DNA content imaging, 48 h; Potency, µM (doses to about 46.1 µM), for inactives: at the highest dose re-replication activation, actives largely listed as activators; 340,000 tested, 1.8% active; AID 624297, 2012; note: potency is the fitted concentration of half-maximal effect; % of control where 0% means no effect; nearly all actives have a fitted effect of over 55% in size
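DNA re-replication was detected as more nuclei of elevated Hoechst intensity after 48 hr exposure to compound (23 nL pinned per well of 250 cells).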
Chronic BCR inh = qHTS Assay to Find Inhibitors of Chronic Active B-Cell Receptor Signaling. AID 493014, 2011. 340,000 tested, 0.05% active. Potency, µM (titrated, usually from 46.1 µM), for the others: at the top dose activity change, negative = inhibition, hits mostly inhibitors. ABC-DLBCL IkBa-CBG/CBR reporter, luminescence ratio, 4 h; active = well fitted inhibition curve with a large enough effect in the signal ratio, with a control signal flat, not every such curve was filed as active; inconclusive = small, poorly fitted or top-dose-only effect, or effect the other way, or a change in a side signal; the % refers to the signal ratio;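 note: potency is the fitted concentration of half-maximal effect; plate controls were basal doxycycline-induced cells for no effect and cells given 10 µM MG132 for full effect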
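TMD8 ABC-DLBCL cells carrying doxycycline-inducible green luciferase fused to IkappaBalpha plus unfused red luciferase were exposed to compounds (up to 46 uM) for 4 hrs at 37C. Activity came from the overlap-corrected green/red luminescence ratio.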
Starred values were filed as active, the others as inactive; ? = inconclusive; . = no result given; ! = not active in a repeat; [ ] = another dose, or the depositor's remark. Unless noted, calls come from the whole dose curve; as a rule, active = well fitted curve in the direction sought with a large enough effect; inconclusive = small, poorly fitted or top-dose-only effect, or another doubt; inactive = no such curve, though single readings can be large; an effect the other way counts as inactive or inconclusive.

SMILES	IL1B secr inh	DT40 TDP1 CPT	MCF10A rerep	DT40 TDP1 no CPT	SW480 rerep	Chronic BCR inh
CC(C)CN(C(=O)CN1CCc2ccccc21)c1c(N)n(CC(C)C)c(=O)[nH]c1=O	15.1	-17.7%	2.3%	-4.0%	1.4%	-2.6%
Clc1cccc(CNc2cc(-c3ccccc3)nc3nncn23)c1	.	14.6µM*	.	14.6µM*	.	.
CCOc1ccc(-c2noc(CCC(=O)O)n2)cc1	18.3	13.7%	?	-4.3%	4.11µM*	?
CCS(=O)(=O)c1ccc2oc(Nc3ccc(C(C)(C)C)cc3)nc2c1	14.8	16.4µM*	20.0%	14.6µM*	1.2%	-4.1%
COc1cc(S(=O)(=O)N2CCOCC2)cc(C(=O)c2nccn2C)c1OC	14.5	-2.8%	?	-2.2%	1.8%	-0.5%
O=C(/C=C/c1ccc2c(c1)OCO2)c1ccc(F)cc1	-73.8*	?	?	?	?	-3.1%
COc1ccccc1NC(=O)N1CCCC1C(=O)NCc1ccccc1Cl (centres undefined)	15.6	5.3%	-1.1%	-1.4%	-2.2%	4.5%
Cc1ccc2c(c1)C1(C(=O)N2)N2CCCC2C(C(=O)c2ccc3ccccc3c2)C12C(=O)Nc1ccccc12 (centres undefined)	-86.4*	16.4µM*	?	?	?	?
CNc1nc(-c2ccc3c(c2)CCN3C(=O)c2ccccc2F)c(C)s1	.	?	8.0%	?	1.6%	-2.5%
CC(C)C(=O)NC(=S)/C=C1/N(C)c2ccccc2C1(C)C	-2.6	18.4µM*	7.8%	8.2µM*	0.4%	?
CCOc1ccc(N(CC(=O)N2CCN(c3ccccc3F)CC2)S(=O)(=O)c2c(C)noc2C)cc1	1.6	-2.2%	1.0%	5.1%	0.7%	3.6%
CC(C)OCCCNC(=O)Cn1ccc2cc(S(=O)(=O)N3CCCCC3)ccc21	34.6	?	8.4%	?	?	-3.6%
COc1cccc(C(=O)NCC(c2ccc(N(C)C)cc2)N2CCOCC2)c1OC (centres undefined)	.	14.6µM*	.	16.4µM*	.	.
CCOc1ccc(C(=S)NC2CCCCC2)cc1OCC	-0.6	?	4.4%	4.61µM*	1.1%	0.4%
C=CCOc1nc2c(c(=O)n(C)c(=O)n2C)n1Cc1ccccc1	.	25.9µM*	-1.3%	18.4µM*	?	11.3%
O=C(CCc1nc2ccccc2c(=O)[nH]1)Nc1nc(-c2cccs2)cs1	76.3	?	8.9%	?	?	-3.9%
c1ccc(N(c2ccccc2)c2nc(N3CCCC3)nc(-n3ccnc3)n2)cc1	-9.4	?	3.66µM*	25.9µM*	?	0.4%
CCC(C)Sc1cc(-c2nc3ccccn3c2NC2CCCCC2)ccc1OC (centres undefined)	-91.3*	11.6µM*	20.6µM*	14.6µM*	16.4µM*	-1.4%
COc1ccc(CN(Cc2cc3cccc(C)c3[nH]c2=O)C(=O)N(C)C)cc1	6.1	-19.7%	9.4%	-11.3%	1.9%	-0.8%
CCOC(=O)c1ccc(NC(=O)C2CCCN(c3ncnc4onc(C)c34)C2)cc1 (centres undefined)	.	13µM*	.	14.6µM*	.	.
CCCC[C@@H]1Cc2[nH][nH]c(=O)c2[C@H](c2ccc3ccccc3c2)O1	-12.0	-1.4%	.	18.4µM*	.	.
O=C(CSc1nccn1-c1ccc(Cl)cc1)N1CCCc2ccccc21	-11.2	?	4.7%	14.6µM*	-3.8%	-2.1%
